Source: the supplement of paper PMC10849652
About 7,900 targets were measured; listed, in parts, are those with a hit and a random draw of the rest. About 0.6% of all pairs of compound and target were hits.

Legend:
Experiment in all cases: log2 fold change, soluble protein after heating vs DMSO (PISA); higher = thermal stabilisation; K562 cells, 10 uM, 30 min; active = over 0.2 and 3.5 SD of the protein, either way, in both replicates (recomputed)
bafetinib = compound: Cc1ccc(NC(=O)c2ccc(CN3CC[C@H](N(C)C)C3)c(C(F)(F)F)c2)cc1Nc1nccc(-c2cncnc2)n1 [bafetinib]
How it was run: (§1)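 For each measurement, 10 μM compound was applied for 30 min to K562 cells at 2×10^6 cells/mL. Aliquots were heated for 3 min across 48°C-58°C, pooled, and extracted in PBS with 0.5% NP-40 at 4°C; the supernatant after 21,000xg for 90 min was soluble protein. This was quantified by TMTpro 16plex LC-MS/MS with channel sums equalised, and thermal stability was reported relative to control samples from duplicates, on a log2 fold-change scale.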

[1] = compound: Cc1cccc(CC(=O)N2CCc3c2ccc(-c2cn(C)c4ncnc(N)c24)c3F)n1
How it was run: as §1

nilotinib = compound: Cc1cn(-c2cc(NC(=O)c3ccc(C)c(Nc4nccc(-c5cccnc5)n4)c3)cc(C(F)(F)F)c2)cn1 [nilotinib]
How it was run: as §1

[2] = compound: Cc1nc(Nc2n[nH]c3c2CN(C(=O)N[C@H](CN(C)C)c2ccccc2)C3(C)C)c2sccc2n1
How it was run: as §1

dasatinib = compound: Cc1nc(Nc2ncc(C(=O)Nc3c(C)cccc3Cl)s2)cc(N2CCN(CCO)CC2)n1 [dasatinib]
How it was run: as §1

[3] = compound: Cc1ncc(-c2ccnc(Nc3ccc(S(C)(=O)=O)cc3)n2)n1C(C)C
How it was run: as §1

[4] = compound: Cn1cc(-c2ccc3c(c2)CCN3C(=O)Cc2cccc(C(F)(F)F)c2)c2c(N)ncnc21
How it was run: as §1

[5] = compound: Cn1cc(-c2ccc3nnc(C(F)(F)c4ccc5ncccc5c4)n3n2)cn1
How it was run: as §1

tipifarnib = compound: Cn1cncc1[C@@](N)(c1ccc(Cl)cc1)c1ccc2c(c1)c(-c1cccc(Cl)c1)cc(=O)n2C [tipifarnib]
How it was run: as §1

mubritinib = compound: FC(F)(F)c1ccc(/C=C/c2nc(COc3ccc(CCCCn4ccnn4)cc3)co2)cc1 [mubritinib]
How it was run: as §1

Measured: log2 fold change

INPP1 (UniProt P49441)
Chain of UniProt P49441 (P49441 whole entry, looked up): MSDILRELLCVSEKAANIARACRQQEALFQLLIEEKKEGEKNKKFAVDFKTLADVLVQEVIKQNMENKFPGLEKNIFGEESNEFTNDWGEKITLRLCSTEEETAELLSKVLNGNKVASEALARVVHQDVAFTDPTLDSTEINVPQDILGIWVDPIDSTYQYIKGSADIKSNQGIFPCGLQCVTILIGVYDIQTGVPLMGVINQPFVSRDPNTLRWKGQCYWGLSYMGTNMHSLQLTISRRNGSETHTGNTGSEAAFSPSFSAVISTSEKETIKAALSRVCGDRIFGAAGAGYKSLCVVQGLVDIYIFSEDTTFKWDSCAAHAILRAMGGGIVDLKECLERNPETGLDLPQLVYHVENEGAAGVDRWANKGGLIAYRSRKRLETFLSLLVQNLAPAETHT
inactive: bafetinib 0.003 | [1] 0.094 | nilotinib -0.001 | [2] 0.067 | dasatinib 0.027 | [3] 0.053 | [4] 0.037 | [5] 0.027 | tipifarnib -0.135 | mubritinib 0.15

LYPLA2 (UniProt O95372)
inactive: bafetinib 0.139 | [1] 0.007 | nilotinib 0.13 | [2] -0.042 | dasatinib 0 | [3] -0.026 | [4] 0.175 | [5] 0.298 | tipifarnib -0.054 | mubritinib 0.013

LRRFIP1 (UniProt Q32MZ4)
inactive: bafetinib -0.034 | [1] -0.043 | nilotinib 0.008 | [2] 0.002 | dasatinib 0.038 | [3] -0.016 | [4] 0.024 | [5] 0.013 | tipifarnib 0.016 | mubritinib 0.035

KLC2 (UniProt Q9H0B6)
active: [2] -0.388
inactive: bafetinib 0.013 | [1] 0.018 | nilotinib -0.049 | dasatinib -0.07 | [3] 0.025 | [4] 0.05 | [5] 0.046 | tipifarnib 0.031 | mubritinib 0.009

MFSD5 isoform 2 (UniProt Q6N075)
Chain of UniProt Q6N075 (Q6N075 whole entry, looked up): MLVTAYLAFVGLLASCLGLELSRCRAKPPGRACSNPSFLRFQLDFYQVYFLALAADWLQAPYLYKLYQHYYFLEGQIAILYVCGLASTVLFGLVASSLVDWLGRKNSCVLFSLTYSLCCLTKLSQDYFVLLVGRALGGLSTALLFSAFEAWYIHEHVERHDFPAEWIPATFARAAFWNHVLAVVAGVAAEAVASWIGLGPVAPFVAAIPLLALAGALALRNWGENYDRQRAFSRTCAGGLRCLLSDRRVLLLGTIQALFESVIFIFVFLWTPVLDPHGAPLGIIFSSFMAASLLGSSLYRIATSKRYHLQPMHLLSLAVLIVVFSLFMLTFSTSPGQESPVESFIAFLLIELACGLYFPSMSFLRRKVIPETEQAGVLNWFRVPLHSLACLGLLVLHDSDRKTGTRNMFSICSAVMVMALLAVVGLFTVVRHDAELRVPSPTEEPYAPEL
inactive: bafetinib -0.126 | [1] 0.009 | nilotinib 0.054 | [2] 0.055 | dasatinib -0.029 | [3] -0.057 | [4] -0.048 | [5] 0.009 | tipifarnib 0.141 | mubritinib 0.128

KTN1 (UniProt Q86UP2)
inactive: bafetinib 0.042 | [1] 0.013 | nilotinib -0.117 | [2] 0.055 | dasatinib -0.013 | [3] 0.063 | [4] -0.081 | [5] -0.03 | tipifarnib -0.064 | mubritinib -0.032

MAP2K1 (UniProt Q02750)
Chain of UniProt Q02750 (Q02750 whole entry, looked up): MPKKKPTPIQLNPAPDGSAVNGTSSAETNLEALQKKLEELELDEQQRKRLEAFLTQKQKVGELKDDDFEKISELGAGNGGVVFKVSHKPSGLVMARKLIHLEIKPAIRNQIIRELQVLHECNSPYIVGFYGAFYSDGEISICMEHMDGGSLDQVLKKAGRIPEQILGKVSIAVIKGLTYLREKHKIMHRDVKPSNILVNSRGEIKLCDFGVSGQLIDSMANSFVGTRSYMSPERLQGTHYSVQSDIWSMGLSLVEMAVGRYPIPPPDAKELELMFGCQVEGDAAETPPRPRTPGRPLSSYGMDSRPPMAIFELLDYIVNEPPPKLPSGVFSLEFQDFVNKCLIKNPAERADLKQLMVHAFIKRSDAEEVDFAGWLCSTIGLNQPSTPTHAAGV
inactive: bafetinib -0.026 | [1] -0.039 | nilotinib -0.015 | [2] -0.052 | dasatinib -0.063 | [3] 0.008 | [4] 0.023 | [5] 0.021 | tipifarnib -0.024 | mubritinib 0.015

LSR (UniProt Q86X29)
inactive: bafetinib 0.068 | [1] -0.057 | nilotinib 0.024 | dasatinib 0.003 | [3] 0.009 | [4] 0.072 | [5] 0.018 | tipifarnib 0.011 | mubritinib 0.01
active: [2] -0.254

KXD1 (UniProt Q9BQD3)
Chain of UniProt Q9BQD3 (Q9BQD3 whole entry, looked up): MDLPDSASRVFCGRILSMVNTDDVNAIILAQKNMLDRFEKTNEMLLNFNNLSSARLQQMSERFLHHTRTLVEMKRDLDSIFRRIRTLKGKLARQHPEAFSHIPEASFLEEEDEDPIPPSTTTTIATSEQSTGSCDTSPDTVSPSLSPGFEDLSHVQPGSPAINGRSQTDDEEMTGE
inactive: bafetinib -0.131 | [1] 0.045 | dasatinib -0.082 | [4] 0.019 | [5] 0.085 | tipifarnib 0.024 | mubritinib 0.052

KMT2C isoform 3 (UniProt Q8NEZ4)
inactive: bafetinib -0.209 | [1] -0.041 | nilotinib -0.049 | [2] -0.093 | dasatinib 0.043 | [3] 0.001 | [4] 0.094 | [5] -0.215 | mubritinib 0.083

LENG8 (UniProt Q96PV6)
Chain of UniProt Q96PV6 (Q96PV6 whole entry, looked up): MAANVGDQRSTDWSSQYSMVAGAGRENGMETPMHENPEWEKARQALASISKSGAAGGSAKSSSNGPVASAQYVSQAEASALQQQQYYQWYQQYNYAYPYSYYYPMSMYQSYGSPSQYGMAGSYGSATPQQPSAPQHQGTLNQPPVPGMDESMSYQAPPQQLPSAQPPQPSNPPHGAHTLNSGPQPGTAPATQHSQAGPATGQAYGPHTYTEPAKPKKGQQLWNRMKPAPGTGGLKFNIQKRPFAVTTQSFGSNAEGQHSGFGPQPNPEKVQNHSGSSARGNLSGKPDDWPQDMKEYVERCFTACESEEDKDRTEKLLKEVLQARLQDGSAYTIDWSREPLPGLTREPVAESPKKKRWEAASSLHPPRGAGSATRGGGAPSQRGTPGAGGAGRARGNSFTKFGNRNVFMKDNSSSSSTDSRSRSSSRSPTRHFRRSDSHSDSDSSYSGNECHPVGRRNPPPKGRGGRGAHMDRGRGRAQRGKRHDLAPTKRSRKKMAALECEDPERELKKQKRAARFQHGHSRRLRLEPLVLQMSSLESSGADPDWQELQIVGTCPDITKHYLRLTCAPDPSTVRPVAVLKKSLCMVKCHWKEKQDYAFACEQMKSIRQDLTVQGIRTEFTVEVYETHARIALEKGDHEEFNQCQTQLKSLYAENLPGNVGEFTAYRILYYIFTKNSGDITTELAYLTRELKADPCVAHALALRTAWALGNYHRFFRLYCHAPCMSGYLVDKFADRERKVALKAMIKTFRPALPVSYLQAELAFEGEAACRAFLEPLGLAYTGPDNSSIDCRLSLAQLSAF
inactive: bafetinib -0.088 | [1] 0.112 | nilotinib 0.006 | [2] -0.036 | dasatinib -0.388 | [3] -0.146 | [4] -0.039 | [5] -0.031 | mubritinib 0.032

MIF (UniProt P14174)
Chain of UniProt P14174 (P14174 whole entry, looked up): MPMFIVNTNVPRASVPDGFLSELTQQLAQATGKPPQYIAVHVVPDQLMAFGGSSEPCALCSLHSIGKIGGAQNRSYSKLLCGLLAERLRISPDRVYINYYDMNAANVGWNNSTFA
inactive: bafetinib 0.012 | [1] 0.034 | nilotinib 0.088 | [2] 0 | dasatinib 0.052 | [3] -0.052 | [4] 0.067 | [5] 0.076 | tipifarnib -0.029 | mubritinib 0.021

LAPTM4B (UniProt Q86VI4)
Chain of UniProt Q86VI4 (Q86VI4 whole entry, looked up): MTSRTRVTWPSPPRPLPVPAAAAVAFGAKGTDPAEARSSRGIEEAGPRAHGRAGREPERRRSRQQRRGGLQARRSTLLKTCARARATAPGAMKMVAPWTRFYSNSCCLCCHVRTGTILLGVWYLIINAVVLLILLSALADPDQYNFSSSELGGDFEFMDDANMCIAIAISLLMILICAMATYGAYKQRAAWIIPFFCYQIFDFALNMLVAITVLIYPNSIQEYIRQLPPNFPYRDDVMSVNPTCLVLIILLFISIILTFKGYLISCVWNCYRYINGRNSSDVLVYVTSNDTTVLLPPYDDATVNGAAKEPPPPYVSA
inactive: bafetinib 0.024 | [1] -0.137 | mubritinib 0.017

MED22 (UniProt Q15528)
Chain of UniProt Q15528 (Q15528 whole entry, looked up): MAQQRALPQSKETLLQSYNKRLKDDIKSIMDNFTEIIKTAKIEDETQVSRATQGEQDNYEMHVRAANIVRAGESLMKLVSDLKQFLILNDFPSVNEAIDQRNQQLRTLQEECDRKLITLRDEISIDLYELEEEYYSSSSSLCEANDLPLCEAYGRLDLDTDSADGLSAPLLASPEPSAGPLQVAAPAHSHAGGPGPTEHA
inactive: bafetinib -0.137 | nilotinib 0.019 | [2] -0.048 | dasatinib -0.009 | [3] -0.011 | [4] 0.102 | [5] 0.059 | mubritinib -0.043

MED12 isoform 2 (UniProt Q93074)
inactive: bafetinib -0.112 | [1] 0.044 | nilotinib -0.038 | [2] 0.068 | dasatinib -0.24 | [3] -0.058 | [5] 0.003 | tipifarnib -0.071 | mubritinib -0.103

MED8 isoform 2 (UniProt Q96G25)
inactive: bafetinib -0.026 | nilotinib 0.016 | [2] -0.015 | dasatinib 0.034 | [3] -0.171 | [4] -0.086 | [5] 0.013 | tipifarnib 0.012 | mubritinib -0.059

MCL1 (UniProt Q07820)
Chain of UniProt Q07820 (Q07820 whole entry, looked up): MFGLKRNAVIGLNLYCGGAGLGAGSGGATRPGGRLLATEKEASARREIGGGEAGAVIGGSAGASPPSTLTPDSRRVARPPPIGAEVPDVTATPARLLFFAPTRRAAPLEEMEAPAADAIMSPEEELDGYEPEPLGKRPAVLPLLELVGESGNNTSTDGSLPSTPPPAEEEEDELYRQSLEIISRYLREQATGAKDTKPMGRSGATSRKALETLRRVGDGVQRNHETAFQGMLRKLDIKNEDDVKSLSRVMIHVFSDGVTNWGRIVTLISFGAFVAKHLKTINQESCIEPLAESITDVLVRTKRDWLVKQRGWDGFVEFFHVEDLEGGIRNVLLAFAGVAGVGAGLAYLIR
inactive: bafetinib -0.181 | [1] -0.017 | nilotinib 0.015 | [2] -0.053 | dasatinib 0.068 | [3] -0.079 | [4] -0.021 | [5] -0.158 | tipifarnib 0.109 | mubritinib 0.001

KDELR2 (UniProt P33947)
Chain of UniProt P33947 (P33947 whole entry, looked up): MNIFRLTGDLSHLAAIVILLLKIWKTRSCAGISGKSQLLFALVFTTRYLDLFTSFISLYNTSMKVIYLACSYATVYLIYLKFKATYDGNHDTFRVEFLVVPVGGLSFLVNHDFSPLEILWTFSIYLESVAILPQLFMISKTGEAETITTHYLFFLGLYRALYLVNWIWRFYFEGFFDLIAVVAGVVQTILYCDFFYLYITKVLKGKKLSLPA
inactive: bafetinib -0.088 | [1] 0.072 | nilotinib -0.069 | [2] 0.035 | dasatinib 0.097 | [3] -0.082 | [4] 0.194 | [5] 0.264 | tipifarnib 0.125 | mubritinib -0.049

MAP4K5 (UniProt Q9Y4K4)
Chain of UniProt Q9Y4K4 (Q9Y4K4 whole entry, looked up): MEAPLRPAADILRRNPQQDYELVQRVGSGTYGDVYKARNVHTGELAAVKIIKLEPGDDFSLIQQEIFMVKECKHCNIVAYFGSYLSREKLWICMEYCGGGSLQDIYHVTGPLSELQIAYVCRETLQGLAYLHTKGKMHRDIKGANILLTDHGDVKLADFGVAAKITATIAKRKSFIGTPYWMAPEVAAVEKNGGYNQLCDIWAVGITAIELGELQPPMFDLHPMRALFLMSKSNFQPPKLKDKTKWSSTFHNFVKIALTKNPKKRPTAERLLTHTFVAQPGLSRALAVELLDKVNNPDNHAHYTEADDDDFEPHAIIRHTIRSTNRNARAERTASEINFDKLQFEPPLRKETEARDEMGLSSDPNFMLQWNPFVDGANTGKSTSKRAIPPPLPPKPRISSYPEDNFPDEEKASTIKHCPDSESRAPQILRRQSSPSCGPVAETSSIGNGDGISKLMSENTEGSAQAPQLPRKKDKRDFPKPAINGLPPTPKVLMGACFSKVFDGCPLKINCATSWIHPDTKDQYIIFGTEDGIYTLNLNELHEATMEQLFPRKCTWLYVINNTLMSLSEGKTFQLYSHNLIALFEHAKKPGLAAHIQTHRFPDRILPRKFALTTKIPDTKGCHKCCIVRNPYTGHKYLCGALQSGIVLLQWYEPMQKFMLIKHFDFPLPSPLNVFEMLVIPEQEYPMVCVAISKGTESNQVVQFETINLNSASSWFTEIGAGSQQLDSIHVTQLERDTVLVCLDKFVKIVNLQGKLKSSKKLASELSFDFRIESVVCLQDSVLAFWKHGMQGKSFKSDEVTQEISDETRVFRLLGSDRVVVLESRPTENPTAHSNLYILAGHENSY
inactive: bafetinib -0.064 | [1] -0.001 | nilotinib 0.136 | [2] -0.093 | [3] -0.116 | [4] -0.125 | [5] 0.019 | tipifarnib -0.146 | mubritinib 0.022

MCOLN3 (UniProt Q8TDD5)
inactive: bafetinib -0.03 | [1] -0.183 | nilotinib -0.289 | [2] -0.113 | [3] 0.041 | [5] 0.079 | tipifarnib 0.072 | mubritinib 0.05

ILRUN (UniProt Q9H6K1)
Chain of UniProt Q9H6K1 (Q9H6K1 whole entry, looked up): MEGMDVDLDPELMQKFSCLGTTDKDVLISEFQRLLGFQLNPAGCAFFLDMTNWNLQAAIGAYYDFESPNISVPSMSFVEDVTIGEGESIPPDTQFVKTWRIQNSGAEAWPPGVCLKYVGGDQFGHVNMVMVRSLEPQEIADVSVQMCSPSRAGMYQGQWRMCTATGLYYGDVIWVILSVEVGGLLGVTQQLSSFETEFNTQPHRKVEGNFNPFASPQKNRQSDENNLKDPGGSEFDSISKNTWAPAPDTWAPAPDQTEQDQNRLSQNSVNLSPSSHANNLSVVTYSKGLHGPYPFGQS
active: [3] 0.258
inactive: bafetinib -0.05 | nilotinib -0.01 | [2] -0.086 | dasatinib -0.08 | [4] -0.013 | [5] -0.039 | tipifarnib -0.023 | mubritinib 0.029

LGALS8 isoform 2 (UniProt O00214)
Chain of UniProt O00214 (O00214 whole entry, looked up): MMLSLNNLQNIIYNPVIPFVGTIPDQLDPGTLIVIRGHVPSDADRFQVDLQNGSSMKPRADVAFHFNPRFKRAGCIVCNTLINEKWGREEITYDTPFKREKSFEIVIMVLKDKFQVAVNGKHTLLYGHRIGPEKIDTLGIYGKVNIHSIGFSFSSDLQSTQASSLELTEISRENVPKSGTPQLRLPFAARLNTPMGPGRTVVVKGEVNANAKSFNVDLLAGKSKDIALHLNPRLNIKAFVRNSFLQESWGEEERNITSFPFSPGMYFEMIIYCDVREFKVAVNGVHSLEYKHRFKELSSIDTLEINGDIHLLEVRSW
inactive: bafetinib 0.107 | [1] 0.079 | dasatinib 0.013 | [4] -0.253 | mubritinib -0.186
